Bioassay records from PubChem BioAssay.
Compounds with a hit are over-represented: about 11% of the library has one in this group of screens.
HPGD block: inhibitors of human 15-hydroxyprostaglandin dehydrogenase (HPGD). purified HPGD, NADH fluorescence kinetic, PGE2 substrate. Potency, µM, without a hit: at the highest dose activity change, negative = inhibition, hits mostly inhibitors. actives 4.3% (n = 150,000). AID 894; note: potency is the fitted concentration of half-maximal effect
Target sequence (P15428 whole entry, looked up): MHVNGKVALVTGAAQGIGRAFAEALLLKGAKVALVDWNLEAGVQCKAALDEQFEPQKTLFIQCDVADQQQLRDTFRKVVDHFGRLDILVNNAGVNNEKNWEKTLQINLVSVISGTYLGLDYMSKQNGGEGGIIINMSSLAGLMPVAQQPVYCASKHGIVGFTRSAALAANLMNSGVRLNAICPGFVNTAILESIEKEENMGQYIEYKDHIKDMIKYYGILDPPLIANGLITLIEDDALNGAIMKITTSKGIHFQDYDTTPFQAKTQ
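NADH formation kinetics: reaction with 30 uM PGE2 and 1 mM NAD+ (final), 20 nM enzyme, Tris-HCl pH 8 with Tween 20, after 15 min compound preincubation at room temperature. Fluorescence change, last versus first of five reads.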
PNC inhibitor: blocks assembly of the perinucleolar compartment | PC3M PTB-GFP, PNC prevalence imaging, 16 h; stronger effect = lower value | activity change (PNC), negative = inhibition, % at 10 µM | actives 3.1% (n = 140,000) | AID 2417;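 active = readout at or below -70, meaning at least 70% loss of cells showing the perinucleolar compartment, a nuclear body marking cancer cells; inconclusive = readout between -30 and a set limit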;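 note: plate controls were DMSO wells for no effect and camptothecin positive control wells for full effect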
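Read-out is percentage of cells bearing a perinucleolar compartment, from automated 20x imaging of fixed, Hoechst-stained PC3M PTB-GFP cells. Cells were seeded 4 h, then exposed 16 h to compound (23 nl of library stock) in duplicate plates.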
ALDH1A1 inh: blocks purified human ALDH1A1 activity; P00352; Purified ALDH1A1, NADH fluorescence, propionaldehyde substrate; Potency, µM (series often up to 75.3 µM), for inactives: at the top dose activity, negative = inhibition, usual class: inhibitors; actives 7.3% (n = 220,000);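 note: potency is the fitted concentration of half-maximal effect; plate controls were no enzyme wells and a reference inhibitor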
The depositor's hits bear a star; ? = inconclusive; . = no result shown; [ ] = dose if it differs, or a comment. Unless noted, calls come from the whole dose curve; as a rule, active = well fitted inhibition curve with a large enough effect (not every such curve was filed as active); inconclusive = small, poorly fitted or top-dose-only effect, or another doubt; inactive = no such curve, though single readings can be large or run the other way. Unless noted, % is set by controls: 0 for no effect and ±100 for the full control effect.

SMILES | HPGD block | PNC inhibitor | ALDH1A1 inh
CN(c1ccc(F)cc1)S(=O)(=O)c1ccc(Cl)c(C(=O)Nc2ccc3c(c2)CCC3)c1 | -20.1% | -21.1 | -4.7%
CCn1cc(Br)c(C(=O)Nc2ccc(OC)cc2)n1 | -3.3% | -19.4 | 3.8%
COc1ccc(CCNc2ccc(C)cc2)cc1 | -8.9% | -24.7 | -6.7%
CCN(CC)c1ccc(CC(=O)NC(C)Cc2ccccc2)cc1 (configuration not stated) | -18.6% | -106.3* | 10.0%
O=C1c2cccc(OCC(=O)N3CCCc4ccccc43)c2CCN1Cc1ccc(Br)cc1 | -5.9% | -12.5 | 7.94µM*
CCCC(=O)Nc1ccc(C(=O)NNC(=O)c2cccc([N+](=O)[O-])c2)cc1 | . | . | 14.1%
Cc1cccc(-n2c(C)cc(C=C3C(=O)c4ccccc4C3=O)c2C)c1 | -13.8% | -84.6* | 1.58µM*
Cc1csc(NC(=O)c2ccc(Cl)cc2[N+](=O)[O-])n1 | . | . | 0.9%
Cc1cc(C(N)=O)c2cc(Br)ccc2n1 | -8.0% | -89.5* | 1.0%
CCCSc1ccc(C(=O)Nc2ccc(Cl)cc2)cn1 | . | . | 8.6%
CCn1ncc(C2=NOC(C(=O)NCC(C)C)C2)c1C (configuration not stated) | -13.1% | -13.8 | 14.9%
S=c1[nH]nc(COc2ccccc2)n1/N=C/c1ccc(Br)s1 | 10µM* | 51.5 | ?
CC(=O)N1CCc2cc(C(=O)CN3CCCCC3)ccc21 | 15.8µM* | 10.7 | 22.4µM*
CC(=O)c1cccc(NC(=S)NC(=O)c2ccc(Br)cc2)c1 | -11.1% | 8.9 | -7.0%
O=C(c1csnn1)N1CCC2(CC1)CCN(c1cccc(-c3ccccc3)c1)CC2 | -13.0% | . | 2.8%
N#C/C(=C\c1ccc(N2CCOCC2)cc1)c1ccccc1 | -14.8% | -19.5 | ?
Cc1ccc2c(c1)cc(CN(Cc1ccc3c(c1)OCO3)C(=O)c1cnccn1)c1nnnn12 | -7.0% | 29.5 | ?
O=C1NCCC/C1=N/Nc1cc(F)ccc1F | . | . | 5.3%
Cc1cccc(NC2=C/C(=N/S(=O)(=O)c3cccs3)c3ccccc3C2=O)c1 | -13.1% | -97.0* | -1.4%
O=C(c1cc(C(F)(F)F)cc(C(F)(F)F)c1)N1CCC2(CCN(Cc3nccs3)CC2)CC1 | -1.3% | . | 14.8%
Cc1ccc(NC(=O)C2CCCN2C(=O)NC2CCCCC2)cc1 (configuration not stated) | . | . | -6.6%
O=S(=O)(CCc1ccccc1)c1nnnn1-c1ccc(F)cc1Br | -2.7% | . | -33.5%
O=C(CNC1CCCCCC1)c1cccs1 | ? | -15.8 | 5.97µM*
C1CCN=C(NC23CC4CC(CC(C4)C2)C3)CC1 | -6.3% | 6.4 | 7.4%
Cn1c(=O)[nH]c(=O)c2c1nc(N1CCCCCC1)n2CCSc1nc2ccccc2[nH]1 | -14.6% | 35.4 | ?
SMILES | HPGD block | PNC inhibitor | ALDH1A1 inh
Cn1c(=O)[nH]c(=O)c2c1nc(CN1CCN(c3ccc(F)cc3)CC1)n2CCCc1ccccc1 | -8.5% | 130.6 | 3.1%
CCCCS/C(=C(/C#N)C(N)=O)c1cc2c([nH]1)CCCC2 | ? | 76.4 | 14.1µM*
O=C(COc1ccc2c(c1)CCC2)NCc1ccc(Cl)cc1 | -10.5% | ? | -15.0%
Cc1nc2cnc(Oc3ccccc3)nc2n(-c2ccccc2)c1=O | -10.2% | . | 22.4µM*
CCn1c(COc2ccc(C)cc2)nnc1SCC(=O)Nc1ccc(S(N)(=O)=O)cc1 | -7.1% | -20.3 | 22.4µM*
CCOC(=O)c1cnc(-c2ccccc2)nc1Oc1ccccc1 | -10.6% | 17.2 | -9.0%
O=C(NN1C(=O)C2C3C=CC(C3)C2C1=O)c1ccccc1 (configuration not stated) | . | . | 3.7%
CC(C)CC(c1nnnn1Cc1ccccc1)N1CCN(C(=O)c2ccco2)CC1 (configuration not stated) | -0.1% | -16.8 | 25.1µM*
Oc1ccc(C(=S)N2CCCCCC2)cc1 | ? | 14.5 | ?
CC(O)CC(C(=O)NNc1ccccc1)C(=O)NNc1ccccc1 (configuration not stated) | . | . | 12.6%
COc1cc(C2Nc3ccc4ncccc4c3C3=C2C(=O)CC(C)(C)C3)cc(OC)c1O (configuration not stated) | -13.1% | -13.7 | 12.6µM*
Cc1nc2ccccc2c(=O)n1NC(=O)Nc1ccccc1 | 2.6% | 44.5 | 7.8%
COc1cc(NC2c3ccccc3C(=O)N2Cc2ccc3c(c2)OCO3)cc(OC)c1OC (configuration not stated) | -15.2% | -21.5 | -7.7%
CCOc1ccc(NC(=S)NCCCN2CCOCC2)cc1 | . | . | 4.0%
O=C(Nc1ccc2c(c1)OCCO2)C1CCN(S(=O)(=O)c2ccccc2)CC1 | . | . | -4.8%
CN(Cc1ccccc1)C(=O)c1nc2ccccn2c1CNCCOc1cccnc1 | . | . | 25.1µM*
c1ccc(N2CCN(c3nnnn3-c3ccccc3)CC2)cc1 | -2.5% | 4.5 | ?
CO[C@H]1COC(=O)[C@H](C)NC(=O)C/C=C\[C@@H](C)[C@@H](NS(=O)(=O)c2ccc(C)cc2)COC(=O)[C@H](OCc2ccccc2)/C=C\[C@@H]1C | . | . | 0.3%[13.5 µM]
Cc1ccc(C)c2c1[nH]c1ccc([N+](=O)[O-])cc12 | -2.5% | 5.5 | 1.3%
Nc1cc(-c2ccc(OC(F)(F)F)cc2)nn1-c1ccc(Cl)c(Cl)c1 | . | . | 1.2%
COc1ccc(C2(CNC(=O)/C=C\c3ccco3)CCCC2)cc1OC | ? | ? | 3.55µM*
O=C(C1CCC(CNS(=O)(=O)c2ccc(F)cc2)CC1)N1CCOCC1 (configuration not stated) | . | . | 11.3%
CCN(CC)S(=O)(=O)c1ccc(Cl)c(C(=O)Nc2ccc(Cl)cc2[N+](=O)[O-])c1 | -2.3% | -27.5 | ?
O=C(c1ccccc1)C1O[C@H]1c1ccccc1 (some centres not stated) | -8.5% | . | 0.2%
Cc1cccc(Cn2c(Sc3nc(C)cs3)nc3c2c(=O)[nH]c(=O)n3C)c1 | -2.6% | 23.7 | -9.0%
SMILES | HPGD block | PNC inhibitor | ALDH1A1 inh
COc1cccc(C2=CC(c3ccccc3)n3ncnc3N2)c1 (configuration not stated) | ? | 37.7 | ?
O=C(COC(=O)c1cccc(C(F)(F)F)c1)NCc1ccc(Cl)cc1 | 14.1µM* | -11.1 | 16.8%
CN(C)C(=O)c1ccc(-c2cncnc2Nc2ccc(F)cc2)cc1 | . | . | 11.2µM*
COc1ccc(NS(=O)(=O)c2ccc(O)c(C(=O)OCC(=O)N3CC(C)OC(C)C3)c2)cc1 (configuration not stated) | -5.6% | 28.9 | ?
COc1ccccc1CNC(=O)C1CCN(S(=O)(=O)N2CCCCC2)CC1 | -7.8% | ? | ?
O=c1c(-c2ccc(F)cc2)nc2cnc(Nc3ccccc3)nc2n1C[C@H]1CCCO1 | . | . | 25.2%
C=CCNC(=S)Nc1cccc2ccccc12 | -16.1% | -96.5* | -10.8%
COc1ccc(-n2c(C)cc(-c3csc(NC(=O)c4ccc(S(=O)(=O)N(C)C)cc4)n3)c2C)cc1 | -4.1% | 9.5 | 2.24µM*
CCC1=Nc2cc(C(=O)NCc3ccco3)ccc2Sc2ccccc21 | -26.9% | -7.4 | ?
CC1CN(C)C(c2ccccc2)C(C)C12NC(=O)NC2=O (configuration not stated) | -13.2% | 7.6 | 7.08µM*
COc1cccc(C(=O)COC(=O)c2ccc(NC(C)=O)cc2)c1 | -7.9% | -13.2 | 4.3%
Cc1ccc2[nH]c(C)cc(=O)c2c1 | -23.2% | . | ?
O=C(NCCCN1CCOCC1)c1ccc(CNS(=O)(=O)c2ccc(Br)cc2)cc1 | -9.6% | -5.9 | 22.4µM*
